# Screening results deposited in PubChem BioAssay by several laboratories.
# aSyn UTR inh – MLPCN primary screen, SNCA 5' untranslated region; alpha-synuclein 5'UTR reporter, inhibitor activity; inhibition, % (tested at 7.5 µM); 300,000 compounds, 0.82% hits; in the data active = inhibition above about 60%; inconclusive = no clear call, values can overlap the other calls;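 also: H4 neuroglioblastoma cells stably carrying SNCA 5'UTR luciferase fusion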
# Jurkat NFkB inh – lowers PMA/ionomycin-induced NF-kB signal in Jurkat cells | PMA/ionomycin-induced NF-kB luciferase reporter, luminescence | inhibition, % at 4 µM | 330,000 compounds, 0.53% hits; in the data active = inhibition above about 50%
# H9c2 TAG inh – inhibitors of triacylglycerol accumulation. AID 651582. 230,000 compounds, 0.66% hits. inhibition, % at 12.5 µM. H9c2 cells, Nile Red lipid (TAG) fluorescence; cells loaded with 200 µM oleic acid;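 active = pattern-corrected inhibition of lipid staining of at least 50% with the nuclear-stain viability signal not falling by more than 50%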
# 697 NFkB inh – lowers PMA/ionomycin-induced NF-kB signal in 697 B cells; 697 B-cell NF-kB luciferase reporter, 16 h; inhibition, % at 4 µM; 330,000 compounds, 0.33% hits; in the data active = inhibition above about 35%
# Gli-Sufu block – Gli-Sufu pathway antagonism | Sufu-KO-LIGHT fibroblasts, Gli luciferase reporter luminescence | inhibition, % at 5 µM | 340,000 compounds, 0.74% hits | AID 588413;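 active = inhibition above about 55%, limit read from the data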
# Shn3 inh set2 – reduces Shn3 3'UTR luciferase signal in osteoblasts; inhibition, % at 12.5 µM; 360,000 compounds, 0.52% hits; Clone20 osteoblast Shn3 3'UTR firefly luciferase, 24 h;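 active = mean inhibition of at least 75% with every replicate also reaching 75%; inconclusive = mean inhibition at least 75% but some replicate below; inactive = mean inhibition below 75%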
# Jurkat NFkB conf – lowers PMA/ionomycin-induced NF-kB signal in Jurkat cells; AID 435020; 2,700 compounds, 27% hits; shares compounds with Jurkat NFkB inh; Jurkat NF-kB luciferase, 16 h; inhibition, % at 4 µM;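 active = inhibition reaching about 45% at 4 µM in either replicate, limit read from the data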
# 697 NFkB conf – inhibitors of the PMA/ionomycin-induced NF-kB reporter in 697 B cells, retest; 2,000 compounds, 35% hits; shares compounds with 697 NFkB inh; 697 B-cell NF-kB luciferase, 16 h; inhibition, % at 4 µM; in the data active = inhibition mostly above about 28%, no sharp cut-off; inactive = mostly below about 22%
# Numbers stand for hits; 0 = inactive; ? = inconclusive; - = no result given. The list is not random: actives were taken first. Their share in the collection is about 2.3%.
SMILES,aSyn UTR inh,Jurkat NFkB inh,H9c2 TAG inh,697 NFkB inh,Gli-Sufu block,Shn3 inh set2,Jurkat NFkB conf,697 NFkB conf
COC(=O)CSc1nc2cc3c(cc2cc1C#N)OCO3,0,0,0,0,0,0,0,-
O=C(Nc1ccccc1)Nc1ccc(C(=O)N2CCCC2)cc1,0,0,0,0,0,0,-,-
CCN(CC)S(=O)(=O)c1ccc(N2CCCC2)c(C(=O)OCC(=O)Nc2cc(C)on2)c1,0,0,0,0,0,0,-,-
Cc1cc2nc(-c3ccc(SCC(=O)N4CCc5ccccc54)nc3)[nH]c2cc1C,0,0,-,0,0,0,-,0
COc1ccc(-n2ncc3c(N4CCC(C)CC4)ncnc32)cc1,0,0,0,0,0,0,0,0
CCc1cc2c(Sc3nc4ccccc4s3)ncnc2s1,?,100.1,-,82.5,0,0,95.9,63.7
NC(=O)CSc1nnc(SCc2ccc(F)cc2)s1,0,0,0,0,0,0,-,-
CCC1CCCCN1CCCNC(=O)c1ccc2nc(N3CCCCC3)sc2c1 (stereo not drawn),0,0,-,0,0,0,-,0
O=C(Nc1ccc(-c2nc3cc(Cl)ccc3o2)cc1)C1CCCO1 (stereo not drawn),0,0,0,0,0,0,0,0
CC(=O)c1ccc(Nc2ccc(-c3ccccc3F)nn2)cc1,0,0,0,0,0,0,0,-
O=C(CCn1cnc(-c2ccccc2)c1-c1ccccc1)N/N=C/c1ccc(O)cc1,0,0,-,0,0,0,-,-
COC(=O)Cc1[nH]n(-c2ccccc2)c(=O)c1C(C)=Nc1ccccc1,0,0,0,0,0,0,-,-
N/C(=N\OC(=O)c1ccc(Cl)cc1Cl)c1ccccc1,0,0,-,0,0,0,0,0
COc1ccc2oc(C(=O)N3CCc4ccccc43)c(C)c2c1,0,0,0,0,0,0,0,0
COc1ccc(-c2nc3c(Br)c(N)c(Br)cc3o2)cc1,-,0,-,0,0,0,0,-
Cc1ccc(F)cc1-c1cc2nc(NCCCN(C)C)n(C)c(=O)c2s1,-,-,0,-,-,0,-,-
Oc1ccccc1-c1cc(-c2ccccc2Cl)[nH]n1,0,0,-,0,0,0,0,-
O=C(Nc1nc2c(s1)CCCC2)c1ccc(N2C(=O)CCC2=O)cc1,0,0,0,0,0,0,-,-
COc1ccc(OC)c(NC(=O)CSc2ncnc3c2cnn3-c2ccccc2Cl)c1,0,50.3,0,71.1,75.6,89.3,65.3,49.6
Cc1ccc(-c2cc3c(N=O)c4ccccc4c-3n[nH]2)cc1,91.7,67.2,0,57.8,58.6,0,72.3,0
Cc1cc(C)c2c(N)c(C(=O)Nc3ccc(C)c(C)c3)sc2n1,0,0,0,0,0,0,0,0
CC(=O)Nc1ccc2nc(CN3CCN(CC=C(C)C)C(CCO)C3)ccc2c1 (stereo not drawn),0,0,-,0,0,0,-,-
CCCCSc1nnc2c(n1)[nH]c1ccccc12,0,0,-,0,0,0,-,0
CC(C)Cc1cc(C(=O)Nc2cccc(O)c2)no1,0,0,0,0,0,0,0,-
O=C(/C=C/c1ccc(Cl)cc1Cl)N1CCc2ccccc21,0,0,-,0,0,0,0,-
SMILES,aSyn UTR inh,Jurkat NFkB inh,H9c2 TAG inh,697 NFkB inh,Gli-Sufu block,Shn3 inh set2,Jurkat NFkB conf,697 NFkB conf
CC[n+]1c(C=C2C=C(C)OC(C)=C2)sc2ccccc21,0,87.4,0,53.3,85.4,0,74.7,68.9
CN1CCN(S(=O)(=O)c2ccc(N(C)Cc3ccc(C(F)(F)F)cc3)c([N+](=O)[O-])c2)CC1,-,0,0,0,0,0,-,-
COc1ccc(N2CCn3c2nc2c3c(=O)n(CCc3ccccc3)c(=O)n2C)c(OC)c1,0,-,-,-,-,-,-,-
O=C(CCl)N=c1sccn1Cc1ccc(Cl)cc1Cl,0,97,59,98,95,0,69,102
CCC(C)c1ccc(NC(=O)c2cccs2)cc1 (stereo not drawn),0,0,-,0,0,0,0,0
Cc1ccc(NC(=O)/C(=C\c2cccs2)NC(=O)c2ccccc2)cc1,0,0,-,0,0,0,-,-
Cc1cc(NNC(=O)Nc2cccc(Cl)c2)nc2c1c(C)nn2C,0,53,-,58,-,-,56,56
Cc1cccnc1Nc1nc(-c2ccccn2)cs1,0,81,0,0,0,0,0,0
O=C(N/N=C/c1ccc([N+](=O)[O-])o1)c1cc(-c2ccc(-c3ccccc3)cc2)nc2ccccc12,76.1,0,0,0,0,0,0,0
CC(C)c1ccc(-c2nnn(CCC(=O)O)n2)cc1,118,60,-,71,0,0,62,70
O=C(CC1SC(N2CCCC2)=NC1=O)Nc1ccc(C(=O)Nc2ccccc2)cc1 (stereo not drawn),0,0,0,0,0,0,-,-
O=c1c2cc(F)ccc2sn1-c1ccccc1Cl,-,-,0,-,-,0,-,-
COc1ccc(-c2cn3c4c(sc3n2)CCCC4)cc1,0,0,-,0,0,0,0,0
Cc1cccc(-c2cc3c(N=O)c4ccccc4c-3n[nH]2)c1,0,0,-,0,0,0,0,0
c1cc2c(cc1C1=NNC(=NC3CC3)SC1)OCCO2,111.0,60.5,0,57.1,77.1,0,78.3,0
CC1CN(CCOc2ccc(F)cc2)CC(C)O1 (stereo not drawn),0,0,0,0,0,0,-,-
CCN(CC)C(=O)N1c2ccccc2C=Cc2ccccc21,0,0,0,0,0,0,-,0
CC(=O)Nc1cc2nn(-c3ccccc3)nc2cc1Cl,0,0,0,0,0,0,0,0
c1ccc2sc(Sc3ncnc4sccc34)nc2c1,0,98.3,0,63.1,0,0,53.4,60.4
O=C(Nc1ccc2nc3n(c(=O)c2c1)CCCCC3)c1c(F)ccc([N+](=O)[O-])c1F,84.9,72.7,-,0,0,98.8,0,0
O=C(Nc1ccc2c(c1)Cc1ccccc1-2)c1ccncc1,0,0,-,0,0,0,-,-
CS(=O)(=O)N1CCC(C(=O)Nc2ccc(C(F)(F)F)cc2)CC1,0,0,0,0,0,0,-,-
COc1ccc(NC(=O)c2sc3nc(C)cc(C)c3c2N)cc1,0,0,-,0,0,0,-,-
CCCCCc1ccc(OCCCC[n+]2cccc(C)c2)c(CCCCC)c1,0,63,0,42,85,0,58,48
Cc1ccc2c(c1)Cc1nc3ccccc3nc1-2,71,0,0,0,0,0,0,0
CCCCNc1c(-c2ccc(SC3CCCCC3)cc2)nc2ccccn12,0,0,0,0,0,0,0,-
